Data on 37 compounds can be found in the supplement of paper PMC12067926.

The structures appear in SMILES notation.

The subject of one experiment is Pseudomonas 4 (Pseudomonas peli). In words: relative growth (AUC of 72 h growth curve relative to DMSO control, dAUC) (ratio); higher = more growth (less inhibition), active = hit call of the paper. To be noted: 20 µM. The method, boiled down: (§1)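 For relative growth (dAUC), the spline-integrated area under the growth curve was divided by the mean of the DMSO controls. Results were averaged over three biological replicates. Each replicate used a 1:100 dilution, into 96-well plates holding each chemical at 20 µM (1% DMSO), of isolates from Icelandic stream sediments and Silwood Park soil or whole sediment communities that had been grown to carrying capacity in Luria–Bertani medium. Plates were shaken briefly before each hourly A600 reading over 72 h.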
For the compound `CNC(=O)CSP(=S)(OC)OC`, the relative growth was 0.963 (inactive).
Consider `N#CCNC(=O)c1cnccc1C(F)(F)F`, for which the relative growth is 0.996 (inactive).
Same read-out and setting: under `COP(=O)(OC)OC=C(Cl)Cl` stands 0.963 (inactive); under `CCc1cc(C)cc(CC)c1-c1c(OC(=O)C(C)(C)C)n2n(c1=O)CCOCC2`, 0.953 (inactive); under `CCOc1ccc(C(C)(C)COCc2cccc(Oc3ccccc3)c2)cc1`, 0.914 (inactive).
Same read-out and setting: under `COc1ncc(F)c2nc(S(=O)(=O)Nc3c(F)cccc3F)nn12` stands 0.989 (inactive); under `O=[N+]([O-])c1cc(C(F)(F)F)c(Cl)c([N+](=O)[O-])c1Nc1ncc(C(F)(F)F)cc1Cl`, 0.498 (active).
For the compound `COP(=S)(OC)Oc1ccc(SC)c(C)c1`, the relative growth is 0.957 (inactive).
In the case of `CCCCCCCCCCCCNC(=N)N`, the relative growth is 0.847 (active).
On the same count and under the same terms, the figure for `CC(C)NC(=O)N1CC(=O)N(c2cc(Cl)cc(Cl)c2)C1=O` is 0.923 (inactive); for `CCCCOC(=O)[C@H](C)Oc1ccc(Oc2ccc(C#N)cc2F)cc1` it is 0.967 (inactive).
Consider `CCc1cccc(C)c1N(C(=O)CCl)[C@@H](C)COC`, for which the relative growth is 0.993 (inactive).
Still for that read-out and setting: the figure for `CC(C1CC1)C(O)(Cn1cncn1)c1ccc(Cl)cc1` (centres undefined) is 0.991 (inactive).
Consider `CC(COc1ccc(Oc2ccccc2)cc1)Oc1ccccn1` (centres undefined), for which the relative growth was 1.05 (inactive).
As for `CCNc1nc(Cl)nc(NC(C)C)n1`, the relative growth was 0.956 (inactive).
Same read-out and setting: under `N#C/N=C1\SCCN1Cc1ccc(Cl)nc1` stands 1.03 (inactive).
Still for that read-out and setting: the figure for `CCCC1COC(Cn2cncn2)(c2ccc(Cl)cc2Cl)O1` (centres undefined) is 0.914 (inactive); for `COc1cc(C)c(C(=O)c2c(OC)ccc(Br)c2C)c(OC)c1OC` it is 1.02 (inactive).
On the same count and under the same terms, under `C/C(=N\C#N)N(C)Cc1ccc(Cl)nc1` stands 0.991 (inactive); under `CCCCN(CCCC)SN(C)C(=O)Oc1cccc2c1OC(C)(C)C2`, 1.01 (inactive); under `N#Cc1c(Cl)c(Cl)c(Cl)c(C#N)c1Cl`, 1 (inactive).
Turning to `Cc1nc(N(C)C)nc(OC(=O)N(C)C)c1C`, the relative growth was 0.949 (inactive).
Still for that read-out and setting: under `CC(C)CC(C)c1sccc1NC(=O)c1cn(C)nc1C(F)(F)F` (centres undefined) stands 1 (inactive); under `Fc1ccc(Oc2ccnc3cc(Cl)cc(Cl)c23)cc1`, 1.07 (inactive).
`CC1(C)C(C=C(Cl)Cl)C1C(=O)OCc1cccc(Oc2ccccc2)c1` (centres undefined): the relative growth is 0.979 (inactive).
On the same count and under the same terms, under `Oc1ccccc1-c1ccccc1` stands 0.935 (inactive); under `CCC(C)c1ccccc1OC(=O)NC` (centres undefined), 1.01 (inactive); under `CN/C(=N\[N+](=O)[O-])NCc1cnc(Cl)s1`, 0.974 (inactive).
As for `O=C(O)c1nc(Cl)ccc1Cl`, the relative growth is 0.969 (inactive).
As to `CC1(C)[C@H](/C=C(\Cl)C(F)(F)F)[C@@H]1C(=O)OC(C#N)c1cccc(Oc2ccccc2)c1` (some centres undefined), the relative growth is 0.999 (inactive).
The same measure, in the same setting: the figure for `O=C(NC(=O)c1c(F)cccc1F)Nc1ccc(OC(F)(F)C(F)OC(F)(F)F)c(Cl)c1` (centres undefined) is 0.961 (inactive); for `O=C1C=C(N(Cc2ccc(Cl)nc2)CC(F)F)CO1` it is 0.993 (inactive).
For `O=C(O)COc1ccc(Cl)cc1Cl`, the relative growth is 1.01 (inactive).
On the same count and under the same terms, under `COc1ccc(C(=CC(=O)N2CCOCC2)c2ccc(Cl)cc2)cc1OC` (mixture of isomers) stands 1.01 (inactive); under `CCN(CC)c1nc(C)cc(OP(=S)(OC)OC)n1`, 0.979 (inactive).
On to `Oc1ccc(Cl)cc1Cc1cc(Cl)ccc1O`, for which the relative growth is 0.674 (active).
Consider `N#CC(CCc1ccc(Cl)cc1)(Cn1cncn1)c1ccccc1` (centres undefined), for which the relative growth is 0.934 (inactive).

For another experiment, the system named is Pseudomonas 5 (Pseudomonas baetica). The experiment is described as above. To be noted: 20 µM. The method, boiled down: as §1
`CNC(=O)CSP(=S)(OC)OC`: the relative growth was 1.02 (inactive).
On the same count and under the same terms, under `N#CCNC(=O)c1cnccc1C(F)(F)F` stands 1.01 (inactive).
For `COP(=O)(OC)OC=C(Cl)Cl`, the relative growth was 1.01 (inactive).
Same read-out and setting: under `CCc1cc(C)cc(CC)c1-c1c(OC(=O)C(C)(C)C)n2n(c1=O)CCOCC2` stands 0.951 (inactive); under `CCOc1ccc(C(C)(C)COCc2cccc(Oc3ccccc3)c2)cc1`, 0.991 (inactive).
On the same count and under the same terms, under `COc1ncc(F)c2nc(S(=O)(=O)Nc3c(F)cccc3F)nn12` stands 0.958 (inactive); under `O=[N+]([O-])c1cc(C(F)(F)F)c(Cl)c([N+](=O)[O-])c1Nc1ncc(C(F)(F)F)cc1Cl`, 0.595 (active); under `COP(=S)(OC)Oc1ccc(SC)c(C)c1`, 1.01 (inactive).
On the same count and under the same terms, the figure for `CCCCCCCCCCCCNC(=N)N` is 0.904 (inactive); for `CC(C)NC(=O)N1CC(=O)N(c2cc(Cl)cc(Cl)c2)C1=O` it is 0.954 (inactive).
On to `CCCCOC(=O)[C@H](C)Oc1ccc(Oc2ccc(C#N)cc2F)cc1`, for which the relative growth is 1.06 (inactive).
Take `CCc1cccc(C)c1N(C(=O)CCl)[C@@H](C)COC`: the relative growth is 1.03 (inactive).
The same measure, in the same setting: the figure for `CC(C1CC1)C(O)(Cn1cncn1)c1ccc(Cl)cc1` (centres undefined) is 0.986 (inactive); for `CC(COc1ccc(Oc2ccccc2)cc1)Oc1ccccn1` (centres undefined) it is 1.01 (inactive); for `CCNc1nc(Cl)nc(NC(C)C)n1` it is 1.01 (inactive).
With `N#C/N=C1\SCCN1Cc1ccc(Cl)nc1`, the relative growth was 1 (inactive).
The same measure, in the same setting: under `CCCC1COC(Cn2cncn2)(c2ccc(Cl)cc2Cl)O1` (centres undefined) stands 0.987 (inactive); under `COc1cc(C)c(C(=O)c2c(OC)ccc(Br)c2C)c(OC)c1OC`, 0.991 (inactive); under `C/C(=N\C#N)N(C)Cc1ccc(Cl)nc1`, 1.03 (inactive).
Same read-out and setting: under `CCCCN(CCCC)SN(C)C(=O)Oc1cccc2c1OC(C)(C)C2` stands 1.03 (inactive).
On the same count and under the same terms, the figure for `N#Cc1c(Cl)c(Cl)c(Cl)c(C#N)c1Cl` is 1.01 (inactive); for `Cc1nc(N(C)C)nc(OC(=O)N(C)C)c1C` it is 0.991 (inactive).
In the case of `CC(C)CC(C)c1sccc1NC(=O)c1cn(C)nc1C(F)(F)F` (centres undefined), the relative growth was 1 (inactive).
Still for that read-out and setting: the figure for `Fc1ccc(Oc2ccnc3cc(Cl)cc(Cl)c23)cc1` is 1.01 (inactive); for `CC1(C)C(C=C(Cl)Cl)C1C(=O)OCc1cccc(Oc2ccccc2)c1` (centres undefined) it is 1.05 (inactive); for `Oc1ccccc1-c1ccccc1` it is 1.05 (inactive).
Regarding `CCC(C)c1ccccc1OC(=O)NC` (centres undefined), the relative growth was 1.04 (inactive).
On the same count and under the same terms, the figure for `CN/C(=N\[N+](=O)[O-])NCc1cnc(Cl)s1` is 1.03 (inactive).
Still for that read-out and setting: under `O=C(O)c1nc(Cl)ccc1Cl` stands 0.971 (inactive).
The same measure, in the same setting: the figure for `CC1(C)[C@H](/C=C(\Cl)C(F)(F)F)[C@@H]1C(=O)OC(C#N)c1cccc(Oc2ccccc2)c1` (some centres undefined) is 1.08 (inactive).
Take `O=C(NC(=O)c1c(F)cccc1F)Nc1ccc(OC(F)(F)C(F)OC(F)(F)F)c(Cl)c1` (centres undefined): the relative growth is 0.966 (inactive).
Still for that read-out and setting: under `O=C1C=C(N(Cc2ccc(Cl)nc2)CC(F)F)CO1` stands 0.988 (inactive); under `O=C(O)COc1ccc(Cl)cc1Cl`, 0.997 (inactive); under `COc1ccc(C(=CC(=O)N2CCOCC2)c2ccc(Cl)cc2)cc1OC` (mixture of isomers), 0.972 (inactive).
Take `CCN(CC)c1nc(C)cc(OP(=S)(OC)OC)n1`: the relative growth was 0.988 (inactive).
On the same count and under the same terms, under `Oc1ccc(Cl)cc1Cc1cc(Cl)ccc1O` stands 0.817 (active).
In the case of `N#CC(CCc1ccc(Cl)cc1)(Cn1cncn1)c1ccccc1` (centres undefined), the relative growth was 0.932 (inactive).
